Data on 51 compounds can be found in PubChem BioAssay AID686979 (National Center for Advancing Translational Sciences (NCATS), 2013).

Screen size: about 420,000 compounds; about 50,000 (12%) were called active. Not shown: some 26% with an inconclusive outcome. Calls come from the whole dose curve; as a rule, active = well fitted inhibition curve with a large enough effect; inconclusive = small, poorly fitted or top-dose-only effect; inactive = flat fitted curve, though single readings scatter. The sample as a whole holds a higher share of actives than the screen did.
% is set by controls: 0 for no effect and ±100 for the full control effect; potency is the fitted concentration of half-maximal effect.

The experiment can be described thus: qHTS for Inhibitors of human tyrosyl-DNA phosphodiesterase 1 (TDP1): qHTS in cells in presence of CPT. Note: nearly all actives have a fitted effect of over 55% in size. Conditions: chicken DT40 Tdp1-/-;hTDP1 cells + 20 nM CPT, ATP luminescence, 48 h; series mostly up to 46.2 µM; activity change, negative = growth inhibition: at the top concentration. The gist of the method:
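Chicken DT40 Tdp1-/- cells complemented with human TDP1, 400 cells/well, exposed to compounds plus 20 nM camptothecin for at least 48 h at 37 C; viability read as ATP content by CellTiter-Glo luminescence.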
Turning to `CCCCNC(=O)OCCSCCS(=O)(=O)c1ccc(Cl)cc1`, the “activity change, negative = growth inhibition” value is 0.699% (inactive).
For the compound `CSc1ncc(Cl)c(C(=O)Nc2cc(C)ccc2C)n1`, the “activity change, negative = growth inhibition” value is -2.22% (inactive).
For `CC1CCN(C(=O)c2ccc3c(=O)n4c(nc3c2)CCCCC4)CC1`, the “activity change, negative = growth inhibition” value was -3.88% (inactive).
In the case of `c1ccc2sc(NN=C3CCCC3)nc2c1`, the “activity change, negative = growth inhibition” value was -10.2% (inactive).
The same measure, in the same setting: the figure for `Cc1ccn2c(=O)nc(SCC(=O)NCc3ccc(F)cc3)nc2c1` is -2.41% (inactive).
In the case of `O=C(Nc1ccc(Cl)cc1)Nc1ccc(Oc2cccnc2)nc1`, the Potency is 18.4 µM (active).
In the case of `Cc1cc(C)c(C#N)c(SCC(=O)NN2CC(=O)N(c3ccccc3F)CC2=O)n1`, the “activity change, negative = growth inhibition” value is 5.8% (inactive).
On to `Cc1ccc(S(=O)(=O)N2CCN(C(=O)Cc3sc(C)nc3-c3ccc(F)cc3)CC2)c(C)c1`, for which the Potency was 18.4 µM (active).
With `COc1ccc(/C=C/C(=O)NC(=S)N2CCCC(C(N)=O)C2)cc1` (stereo unspecified), the “activity change, negative = growth inhibition” value was 15% (inactive).
With `CC(NCc1cccs1)C(=O)Nc1cc(Cl)cc(Cl)c1` (stereo unspecified), the “activity change, negative = growth inhibition” value is -1% (inactive).
Consider `CC1=C(C(=O)N(C)C)CC(CC(=O)NCCc2ccccn2)C(=O)N1CCC1=CCCCC1` (stereo unspecified), for which the “activity change, negative = growth inhibition” value is 5.55% (inactive).
Still for that read-out and setting: the figure for `O=C(NCc1ccco1)/C(=C\c1cccc([N+](=O)[O-])c1)NC(=O)c1ccco1` is 0.91% (inactive); for `Cc1ccc(S(=O)(=O)N2[C@@H](c3ccc(Br)cc3)C(C(=O)O)=C[C@H]2CC2CCCC2)cc1` it is 3.8% (inactive).
In the case of `O=c1cnnc(Nc2ccccc2F)[nH]1`, the “activity change, negative = growth inhibition” value is -6.88% (inactive).
Same read-out and setting: the figure for `O=C(COc1ccccc1)N1CCN=C1SCc1cccc(F)c1` is -17.8% (inactive).
`CC(C)n1cnc2c(NCc3ccccc3)cc(OCC3CCN(C)CC3)cc21`: the Potency is 20.6 µM (active).
Turning to `COc1ccc(NC(=O)Nc2cccc(-c3noc(C)n3)c2)cc1`, the “activity change, negative = growth inhibition” value was -3.37% (inactive).
Take `Cc1ccc(C2Nc3cccc4cccc(c34)N2)cc1`: the Potency was 2.59 µM (active).
As to `COCCCN1C(=O)c2ccc(C(=O)OCC(=O)NCc3ccccc3OC)cc2C1=O`, the “activity change, negative = growth inhibition” value is 1.23% (inactive).
`O=C(O)/C=C/C(=O)NNc1ccc([N+](=O)[O-])cc1`: the Potency is 20.6 µM (active).
On to `O=c1ccn([C@@H]2O[C@H](CNS(=O)(=O)c3cc4ccccc4s3)[C@@H](O)[C@H]2O)c(=O)[nH]1`, for which the “activity change, negative = growth inhibition” value is -10.7% (inactive).
Consider `COc1cc(CN2CCCC(C(=O)c3ccc(SC)cc3)C2)cc(Cl)c1O` (stereo unspecified), for which the Potency is 11.6 µM (active).
In the case of `CCN1CCN(CC(=O)c2cc(OC)c(OC)c(OC)c2)CC1`, the “activity change, negative = growth inhibition” value is -1.2% (inactive).
Same read-out and setting: the same measure for `O=C(CCN1C(=O)C2CCCCC2C1=O)Nc1ccc(OC(F)F)cc1` (stereo unspecified): 0.993% (inactive).
`CC1CN(Cc2nc3c(c(=O)n(C)c(=O)n3C)n2Cc2cccc(Cl)c2)CC(C)O1` (stereo unspecified): the “activity change, negative = growth inhibition” value was -16.9% (inactive).
With `NC(Cc1ccc(F)cc1)c1csc(Nc2nncc3ccccc23)n1` (stereo unspecified), the Potency is 4.11 µM (active).
Consider `COc1ccc(S(=O)(=O)NC(C)C)cc1C(=O)NC1CCCCC1`, for which the “activity change, negative = growth inhibition” value is 7.46% (inactive).
In the case of `COc1cccc(-c2nnc(NC(=O)c3ccc(S(=O)(=O)N(CC(C)C)CC(C)C)cc3)o2)c1`, the Potency was 3.66 µM (active).
Consider `O=C(Nc1nccs1)C1CCN(S(=O)(=O)c2ccc(Cl)c(C(F)(F)F)c2)CC1`, for which the “activity change, negative = growth inhibition” value is -10.5% (inactive).
Consider `CC(=O)N1c2ccc(S(=O)(=O)N3CCCC(C(=O)Nc4cccc(Cl)c4)C3)cc2CC1C` (stereo unspecified), for which the Potency is 16.4 µM (active).
For `COc1ccccc1C1C2=C(COC2=O)Nc2cc3c(cc21)OCO3` (stereo unspecified), the “activity change, negative = growth inhibition” value is -8.64% (inactive).
With `CCN(CC)S(=O)(=O)c1ccc(OC)c(NC(=O)CCc2c(C)noc2C)c1`, the “activity change, negative = growth inhibition” value is 1.45% (inactive).
Consider `Cc1cc(OCCN2CCCC2)cc(C(C)C)c1`, for which the “activity change, negative = growth inhibition” value is -26.9% (inactive).
In the case of `O=C1OC(OC(=O)c2ccccc2Br)C(N2CCOCC2)=C1Cl` (stereo unspecified), the “activity change, negative = growth inhibition” value is -21.2% (inactive).
Still for that read-out and setting: the figure for `CC(=O)OCC(C)n1c(=O)c2ccccc2n1C(C)=O` (stereo unspecified) is -1.82% (inactive).
Same read-out and setting: the same measure for `COc1ccc(C/C(C)=N/NC(=O)c2ccncc2)cc1`: 5.91% (inactive); for `Cn1nnnc1SCCNCc1ccc(Cl)c(Cl)c1`: -1.39% (inactive).
For `Cc1ccc(/C=N/NC(=O)C2=NNC(c3ccccc3)(c3ccccc3)C2)c(O)c1`, the Potency was 4.61 µM (active).
Take `O=C(O)CCCN1C(=O)C2C3c4ccccc4C(c4ccccc43)[C@@H]2C1=O` (stereo partly specified): the “activity change, negative = growth inhibition” value is 36.8% (inactive).
As to `CCOc1cc(C2C(C(=O)c3ccco3)=C(O)C(=O)N2Cc2ccccc2)ccc1O` (stereo unspecified), the “activity change, negative = growth inhibition” value is 4.89% (inactive).
Same read-out and setting: the figure for `COc1ccc(CN2CCN(Cc3ccc(OC)c(OC)c3OC)CC2)cc1` is 4.44% (inactive); for `O=C(CCCOc1ccccc1)NNC(=O)c1ccc(Cl)cc1` it is 1.38% (inactive).
Take `CN(C)CCCOc1ccc(-c2ccc3nccn3c2)cn1`: the “activity change, negative = growth inhibition” value was 11.3% (inactive).
Still for that read-out and setting: the same measure for `COc1cccc(NC(=O)N2C3CCCC2CC(NC(C)=O)C3)c1` (stereo unspecified): -14% (inactive).
Same read-out and setting: the same measure for `CNc1cnc(-c2cc(OC)c(OC)c(OC)c2)cn1`: 8.84% (inactive); for `COc1ccccc1OCC(=O)Nc1c2c(nn1-c1ccc(F)cc1)CS(=O)(=O)C2`: -5.24% (inactive).
In the case of `CCOc1ccc(/C=C/C(=O)N(CC)CC(=O)NCc2cccs2)cc1OC`, the “activity change, negative = growth inhibition” value is -17.8% (inactive).
Consider `COc1ccc(CCNC(=O)Cn2c(=O)n(CC3CCCO3)c(=O)c3ccccc32)cc1OC` (stereo unspecified), for which the “activity change, negative = growth inhibition” value was -1.14% (inactive).
The same measure, in the same setting: the figure for `CCOc1nc(NCCN2CCOCC2)nc(Nc2ccc(C)cc2)n1` is -12.3% (inactive); for `COc1ccc(NC(=O)N(C)C[C@H]2Oc3ncc(C#C[C@@H](C)O)cc3C(=O)N([C@H](C)CO)C[C@H]2C)cc1` it is 1.89% (inactive); for `COCC1CCCN(Cc2ccc3c(c2)CN(C(=O)c2ccnn2C)CCO3)C1` (stereo unspecified) it is -3.58% [at 9.04 µM] (inactive).
